Assay results as given in ChEMBL document CHEMBL2218924, “A broad activity screen in support of a chemogenomic map for kinase signalling research and drug discovery” (Biochem J, 2013).

Experiments:
[1] = biological target: Serine/threonine-protein kinase MRCK beta (Homo sapiens) (UniProt Q9Y5S2); details: at 1 µM
[2] = biological target: Serine/threonine-protein kinase MRCK beta (Homo sapiens) (UniProt Q9Y5S2); details: at 10 µM
[3] = biological target: Ribosomal protein S6 kinase alpha-5 (Homo sapiens) (UniProt O75582); details: at 1 µM
[4] = biological target: Ribosomal protein S6 kinase alpha-5 (Homo sapiens) (UniProt O75582); details: at 10 µM
[5] = biological target: Ribosomal protein S6 kinase alpha-4 (Homo sapiens) (UniProt O75676); details: at 1 µM
[6] = biological target: Ribosomal protein S6 kinase alpha-4 (Homo sapiens) (UniProt O75676); details: at 10 µM
[7] = biological target: SRSF protein kinase 3 (Homo sapiens) (UniProt Q9UPE1); details: at 1 µM
[8] = biological target: SRSF protein kinase 3 (Homo sapiens) (UniProt Q9UPE1); details: at 10 µM
[9] = biological target: T1, Serine/threonine-protein kinase 4 (Homo sapiens) (UniProt Q13043); details: at 1 µM
T1 sequence (whole entry): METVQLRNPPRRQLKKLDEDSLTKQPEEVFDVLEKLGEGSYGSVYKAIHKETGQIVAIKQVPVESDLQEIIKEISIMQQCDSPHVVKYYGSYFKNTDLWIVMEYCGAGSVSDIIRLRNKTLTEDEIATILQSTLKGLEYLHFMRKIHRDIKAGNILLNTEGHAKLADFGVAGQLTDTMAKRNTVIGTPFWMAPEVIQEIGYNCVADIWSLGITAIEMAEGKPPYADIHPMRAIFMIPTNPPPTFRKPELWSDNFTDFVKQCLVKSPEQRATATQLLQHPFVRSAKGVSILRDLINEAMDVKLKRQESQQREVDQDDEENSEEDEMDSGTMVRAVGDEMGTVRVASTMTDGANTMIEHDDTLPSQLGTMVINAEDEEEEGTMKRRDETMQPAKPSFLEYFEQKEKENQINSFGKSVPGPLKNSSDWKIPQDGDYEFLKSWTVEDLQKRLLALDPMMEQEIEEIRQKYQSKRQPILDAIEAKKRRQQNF

[10] = biological target: T1, Serine/threonine-protein kinase 4 (Homo sapiens); details: at 10 µM

SRSF protein kinase 3 (Homo sapiens), sequence (Q9UPE1 whole entry): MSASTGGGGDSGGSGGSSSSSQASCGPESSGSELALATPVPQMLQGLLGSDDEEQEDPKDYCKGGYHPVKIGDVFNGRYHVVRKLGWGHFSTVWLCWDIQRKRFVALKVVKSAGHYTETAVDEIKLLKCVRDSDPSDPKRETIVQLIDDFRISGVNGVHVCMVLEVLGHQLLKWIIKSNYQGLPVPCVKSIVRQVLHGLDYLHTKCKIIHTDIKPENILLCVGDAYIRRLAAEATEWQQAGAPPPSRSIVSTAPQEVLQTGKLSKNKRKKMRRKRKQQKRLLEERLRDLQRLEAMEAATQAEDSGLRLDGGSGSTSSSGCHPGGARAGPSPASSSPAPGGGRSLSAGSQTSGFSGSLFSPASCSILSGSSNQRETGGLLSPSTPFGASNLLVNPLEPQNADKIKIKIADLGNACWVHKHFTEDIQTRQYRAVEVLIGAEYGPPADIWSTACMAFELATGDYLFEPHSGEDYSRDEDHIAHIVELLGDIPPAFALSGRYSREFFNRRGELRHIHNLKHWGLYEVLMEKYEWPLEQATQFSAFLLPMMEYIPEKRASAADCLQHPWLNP
Ribosomal protein S6 kinase alpha-5 (Homo sapiens), sequence (O75582 whole entry, looked up): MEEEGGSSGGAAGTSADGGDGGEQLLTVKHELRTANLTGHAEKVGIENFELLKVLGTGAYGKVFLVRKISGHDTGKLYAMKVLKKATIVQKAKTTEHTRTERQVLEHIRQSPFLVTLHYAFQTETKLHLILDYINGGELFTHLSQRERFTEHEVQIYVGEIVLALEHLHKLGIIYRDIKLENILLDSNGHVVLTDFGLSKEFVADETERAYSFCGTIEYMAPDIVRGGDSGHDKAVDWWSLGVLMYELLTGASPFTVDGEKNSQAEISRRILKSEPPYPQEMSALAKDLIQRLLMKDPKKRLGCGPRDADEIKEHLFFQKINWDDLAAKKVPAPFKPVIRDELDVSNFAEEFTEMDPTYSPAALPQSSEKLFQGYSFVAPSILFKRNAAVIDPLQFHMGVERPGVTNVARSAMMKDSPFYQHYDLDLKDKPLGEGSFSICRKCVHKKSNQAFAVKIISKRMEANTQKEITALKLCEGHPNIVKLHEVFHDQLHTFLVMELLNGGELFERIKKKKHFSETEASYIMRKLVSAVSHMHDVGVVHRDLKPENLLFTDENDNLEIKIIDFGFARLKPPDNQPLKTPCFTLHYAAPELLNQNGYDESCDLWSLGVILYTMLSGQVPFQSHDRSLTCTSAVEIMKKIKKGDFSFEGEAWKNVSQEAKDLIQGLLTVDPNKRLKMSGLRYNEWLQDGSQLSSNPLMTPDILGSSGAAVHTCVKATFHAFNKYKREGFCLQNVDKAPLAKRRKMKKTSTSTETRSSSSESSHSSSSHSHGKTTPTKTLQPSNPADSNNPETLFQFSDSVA
Serine/threonine-protein kinase MRCK beta (Homo sapiens), sequence (Q9Y5S2 whole entry): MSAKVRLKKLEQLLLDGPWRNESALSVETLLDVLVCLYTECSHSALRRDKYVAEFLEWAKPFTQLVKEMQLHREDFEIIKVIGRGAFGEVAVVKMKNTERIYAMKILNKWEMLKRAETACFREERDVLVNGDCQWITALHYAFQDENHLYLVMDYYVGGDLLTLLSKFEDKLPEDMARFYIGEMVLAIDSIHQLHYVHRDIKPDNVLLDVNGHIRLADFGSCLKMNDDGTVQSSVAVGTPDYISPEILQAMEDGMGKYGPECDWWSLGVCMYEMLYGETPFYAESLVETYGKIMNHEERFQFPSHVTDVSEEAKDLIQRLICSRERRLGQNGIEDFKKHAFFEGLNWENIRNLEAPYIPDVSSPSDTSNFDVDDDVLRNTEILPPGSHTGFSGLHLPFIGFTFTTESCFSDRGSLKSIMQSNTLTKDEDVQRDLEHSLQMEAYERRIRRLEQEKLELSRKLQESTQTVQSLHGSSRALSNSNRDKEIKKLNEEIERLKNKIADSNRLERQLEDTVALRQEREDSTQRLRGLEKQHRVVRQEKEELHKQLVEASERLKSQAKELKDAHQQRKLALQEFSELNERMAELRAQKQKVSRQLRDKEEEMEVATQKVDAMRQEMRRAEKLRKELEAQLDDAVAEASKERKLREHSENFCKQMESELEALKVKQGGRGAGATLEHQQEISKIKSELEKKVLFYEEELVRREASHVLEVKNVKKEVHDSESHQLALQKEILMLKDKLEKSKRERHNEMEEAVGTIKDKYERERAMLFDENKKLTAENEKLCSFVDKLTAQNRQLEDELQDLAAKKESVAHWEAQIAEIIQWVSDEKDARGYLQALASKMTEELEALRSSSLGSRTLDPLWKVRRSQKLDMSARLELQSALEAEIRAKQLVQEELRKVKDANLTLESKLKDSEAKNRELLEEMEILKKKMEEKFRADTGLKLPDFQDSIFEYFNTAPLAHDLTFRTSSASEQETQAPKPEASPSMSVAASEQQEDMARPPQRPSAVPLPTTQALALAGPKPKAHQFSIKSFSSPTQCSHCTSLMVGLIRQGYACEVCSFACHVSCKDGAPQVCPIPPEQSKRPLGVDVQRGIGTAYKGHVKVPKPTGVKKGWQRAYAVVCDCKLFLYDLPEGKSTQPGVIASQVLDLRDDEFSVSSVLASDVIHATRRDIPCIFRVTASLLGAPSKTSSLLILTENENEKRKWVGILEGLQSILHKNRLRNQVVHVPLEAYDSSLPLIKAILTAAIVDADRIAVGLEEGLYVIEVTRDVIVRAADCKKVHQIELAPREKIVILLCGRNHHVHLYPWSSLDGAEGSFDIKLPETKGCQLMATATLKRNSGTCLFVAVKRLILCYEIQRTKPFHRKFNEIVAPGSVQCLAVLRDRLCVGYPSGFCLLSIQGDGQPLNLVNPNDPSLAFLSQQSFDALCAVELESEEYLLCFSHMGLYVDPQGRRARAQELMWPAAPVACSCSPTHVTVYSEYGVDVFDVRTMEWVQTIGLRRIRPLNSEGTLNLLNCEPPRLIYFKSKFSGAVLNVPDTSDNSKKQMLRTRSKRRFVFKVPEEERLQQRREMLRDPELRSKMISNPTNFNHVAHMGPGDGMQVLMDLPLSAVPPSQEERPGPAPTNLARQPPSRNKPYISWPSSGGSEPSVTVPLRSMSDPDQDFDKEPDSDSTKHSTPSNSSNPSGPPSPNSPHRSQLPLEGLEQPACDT
Ribosomal protein S6 kinase alpha-4 (Homo sapiens), sequence (O75676 whole entry, looked up): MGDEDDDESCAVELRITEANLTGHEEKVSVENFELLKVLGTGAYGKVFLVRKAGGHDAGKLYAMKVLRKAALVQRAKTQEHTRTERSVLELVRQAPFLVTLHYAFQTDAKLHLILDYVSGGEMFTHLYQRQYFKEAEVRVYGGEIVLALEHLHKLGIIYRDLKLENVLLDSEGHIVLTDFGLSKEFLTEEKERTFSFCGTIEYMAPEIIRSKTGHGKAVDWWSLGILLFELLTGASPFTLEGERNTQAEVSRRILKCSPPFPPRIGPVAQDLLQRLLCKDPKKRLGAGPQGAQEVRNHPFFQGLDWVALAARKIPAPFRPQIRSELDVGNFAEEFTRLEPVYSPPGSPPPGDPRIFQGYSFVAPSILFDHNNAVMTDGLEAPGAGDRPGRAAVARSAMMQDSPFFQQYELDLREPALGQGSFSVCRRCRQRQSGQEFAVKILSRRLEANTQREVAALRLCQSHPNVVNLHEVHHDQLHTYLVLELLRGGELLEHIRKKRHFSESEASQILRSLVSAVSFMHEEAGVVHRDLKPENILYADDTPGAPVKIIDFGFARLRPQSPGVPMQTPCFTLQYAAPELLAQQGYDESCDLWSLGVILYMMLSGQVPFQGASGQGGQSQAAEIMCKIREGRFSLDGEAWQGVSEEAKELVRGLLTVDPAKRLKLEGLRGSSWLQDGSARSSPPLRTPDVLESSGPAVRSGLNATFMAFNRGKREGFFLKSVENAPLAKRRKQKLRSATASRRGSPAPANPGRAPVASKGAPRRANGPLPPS

Compound	residual activity [1] [%]	residual activity [2] [%]	residual activity [3] [%]	residual activity [4] [%]	residual activity [5] [%]	residual activity [6] [%]	residual activity [7] [%]	residual activity [8] [%]	residual activity [9] [%]	residual activity [10] [%]
O=C1NC(=O)c2cc(Nc3ccc(F)cc3)c(Nc3ccc(F)cc3)cc21	79	64	128	93	97	91	106	84	92	100
O=c1c2ccccc2[nH]c(=S)n1CCN1CCC(=C(c2ccc(F)cc2)c2ccc(F)cc2)CC1	94	86	127	104	110	97	103	89	93	101
CN(C)c1ccc(/C=C2\C(=O)Nc3ccccc32)cc1	106	102	116	79	87	57	103	80	95	74
O=C(Nc1cccc(Nc2nccc(Nc3cccc(C(F)(F)F)c3)n2)c1)C1CC1	103	88	114	89	89	89	105	89	110	92
CCOc1cc2ncnc(Nc3cccc(Br)c3)c2cc1OCC	84	72	117	101	105	88	113	76	83	61
Cn1cc(/C=C2\C(=O)Nc3ccc(S(N)(=O)=O)cc32)c2ccccc21	83	87	86	54	56	41	103	25	13	11
Nc1nc(Nc2ccc(S(N)(=O)=O)cc2)nn1C(=S)Nc1c(F)cccc1F	8	3	81	70	19	21	37	12	0	-3
N#C/C(=C(\N)Sc1ccc(N)cc1)c1ccccc1C(F)(F)F	94	98	85	95	97	84	109	95	105	104
CCN(CC)CCCCN1c2ccccc2Oc2ccc(Cl)cc21	108	99	146	119	111	116	104	97	106	100
O=Nc1c(-c2c(O)[nH]c3ccccc23)[nH]c2ccccc12	106	103	61	21	32	4	85	46	8	2
Oc1ccc(-c2nc(-c3ccc(F)cc3)c(-c3ccncc3)[nH]2)cc1	105	92	102	98	77	43	120	110	92	113
Cn1nc2c3c(cccc31)C(=O)c1ccccc1-2	92	85	99	83	93	79	98	97	72	72
O=[N+]([O-])c1ccc(-c2nc(-c3ccc(F)cc3)c(-c3ccncc3)[nH]2)cc1	91	89	108	119	87	85	105	104	74	114
C[C@@H](N)[C@H]1CC[C@H](C(=O)Nc2ccncc2)CC1	95	69	90	50	82	58	96	98	105	79
CC(C)n1cnc2c(NCc3ccccc3)nc(NCCCO)nc21	88	88	110	110	102	97	106	76	102	102
CO[C@H]1[C@@H](OC)C[C@H](C)[C@@H](OC)C2=CC(=O)C=C(NC(=O)/C(C)=C/C=C/[C@H](OC)[C@@H](OC(N)=O)/C(C)=C/[C@@H]1C)C2=O	97	77	115	97	92	104	116	84	101	108
O=C1NC(=O)/C(=C\c2ccc3nccnc3c2)S1	93	53	123	90	89	68	94	69	94	101

Compound	residual activity [1] [%]	residual activity [2] [%]	residual activity [3] [%]	residual activity [4] [%]	residual activity [5] [%]	residual activity [6] [%]	residual activity [7] [%]	residual activity [8] [%]	residual activity [9] [%]	residual activity [10] [%]
CC#CC(=O)Nc1cc2c(Nc3ccc(F)c(Cl)c3)ncnc2cn1	95	79	123	102	97	105	90	74	90	84
O=C(O)c1ccc2c3c1cccc3c(=O)n1c3ccccc3nc21	93	93	98	93	95	84	97	48	83	72
Oc1n[nH]c2nnc(-c3c(-c4ccccc4)nn4ccccc34)cc12	88	83	109	111	92	87	98	73	72	96
O=C1Nc2cc(Br)ccc2/C1=C1/Nc2ccccc2/C1=N\O	83	87	72	78	60	55	93	102	8	-1
NC(=O)c1ccc2[nH]c(-c3ccc(Oc4ccc(Cl)cc4)cc3)nc2c1	94	106	115	139	94	102	98	72	97	87
Cn1cnc2cc3c(Nc4cccc(Br)c4)ncnc3cc21	88	92	107	95	102	102	101	81	97	101
CNc1cc2c(Nc3cccc(Br)c3)ncnc2cn1	86	84	133	110	104	109	99	25	95	102
COc1cc2ncnc(Nc3ccc(Oc4ccccc4)cc3)c2cc1OC	99	114	137	129	89	135	105	81	99	93
COc1ccc(C(=O)Nc2sc3c(c2C(N)=O)CCCC3)cc1OC	89	74	123	88	91	99	104	93	92	95
COc1cccc(-c2cc(=O)c3ccccc3o2)c1N	102	95	104	117	94	98	109	110	86	114
N#CC(C#N)=C(N)/C(C#N)=C/c1ccc(O)cc1	96	84	122	92	91	85	119	82	–	–
Oc1ccc(Nc2nc(-c3ccc(Cl)cc3)cs2)cc1	111	129	97	107	109	94	110	97	78	87
O=c1cc(-c2cccc3c2Sc2ccccc2S3)oc(N2CCOCC2)c1	93	93	104	116	95	90	103	94	99	109
COc1ccc(S(=O)(=O)N(CCO)c2ccccc2CN(C)C/C=C/c2ccc(Cl)cc2)cc1	98	78	115	114	96	85	102	104	107	90
O=C1NC(=O)c2c1c1c3ccccc3[nH]c1c1[nH]c3cc(Br)ccc3c21	85	85	94	84	87	76	92	86	92	38
O=C1NC(=O)/C(=C/c2ccc3c(c2)OC(F)(F)O3)S1	106	85	133	112	105	97	100	74	100	107
